Measured values from PubChem BioAssay (EPA / NIEHS).
Inconclusive results are not listed. Activity calls are given as the source filed them. Rule for the calls: active = hit-call score of the fitted dose curve at least 0.9, where 1 is the maximum; inconclusive = response in the unintended direction; inactive = score below 0.9.

test: ATG_GAL4_TRANS: Attagene TRANS-FACTORIAL HepG2 Assay for GAL4 (Internal Marker) (AID 2282976); settings: HepG2 Attagene TRANS GAL4 internal marker reporter
Protocol: ATG_TRANS is a cell-based, multiplexed-readout assay that uses HepG2, a human liver cell line, with measurements taken at 24 hours after chemical dosing in a 24-well plate.ATG_GAL4_TRANS is one of 30 assay component(s) measured or calculated from the ATG_TRANS assay. It is designed to make measurements of mRNA induction, a form of inducible reporter, as detected with fluorescence intensity signals by Reverse transcription polymerase chain reaction (RT-PCR) and Capillary electrophoresis technology.Data from the assay component ATG_GAL4_TRANS was analyzed into 1 assay endpoint. This assay endpoint, ATG_GAL4_TRANS, was analyzed in the positive analysis fitting direction relative to DMSO as the negative control and baseline of activity. Using a type of inducible reporter, measures of mRNA for gain-of-signal activity can be used to understand the background control at the transcription factor-level as they relate to the gene . Furthermore, this assay endpoint can be referred to as a secondary readout, because this assay has produced multiple assay endpoints where this one serves a background control function. To generalize the intended target to other relatable targets, this assay endpoint is annotated to the background measurement intended target family, where the subfamily is baseline control.
Human liver HepG2 cells are transiently transfected with multiple reporter transcription units (MRTUs) in 6-well plates using FuGene 6 reagent (Roche; 3 ml FuGene/1 mg DNA). The MRTU constructs are regulated by a cis-regulating element (promoter). […] A major difference between the CIS and TRANS system is that in CIS activities of endogenous TFs are measured, whereas the TRANS assay evaluates changes in activities of exogenous, chimeric NR-Gal4 proteins. […] At the end of 24 hour incubation, total RNA was isolated using TriZol reagent (Invitrogen). The isolated RNA is then reverse-transcribed using oligo(dT) primer and Mo-MLV reverse transcriptase (Invitrogen) with DNAse I (Ambion) treatment for 30 min. The one-tenth of the produced cDNA was amplified by PCR using Taq DNA polymerase (Invitrogen) and two reporter sequence-specific primers. The PCR products were fluorescently labeled by primer extension with 6-arboxyfluorescein (6-FAM) 5'-labeled reporter sequence-specific primer (2 min at 95 C, 20 s at 68 C and 10 min at 72 C) and these products were digested with 5U of HpaI (New England Biolabs) for 2h at 37 C. The fragments were purified using Qiaquick PCR columns (Qiagen), analyzed on an ABI 3130xL genetic analyzer (Applied Biosystems) with peak positions identified by using a set of X-rhodamine (ROX)-labeled MapMarker1000 molecular weight standards (BioVentures). The raw capillary electrophoresis data was processed using Attagraph software (Attagene).

outcome, inactive:
FC(F)(F)N1C(F)(F)C(F)(F)OC(F)(F)C1(F)F
C=CC(=C)CC/C=C(\C)CCC=C(C)C
CCCCC=O
C=CC(F)(F)C(F)(F)C(F)(F)C(F)(F)F
Cc1ccc(C)c(S(=O)(=O)O)c1
O=C(NO)c1ccccc1
C=CC(C)(CCC=C(C)C)OC(C)=O (stereo not given)
CCOC(OCC)C(=O)c1ccccc1
CCO[Si](C)(C)OCC
Brc1cc(Br)c(Oc2c(Br)cc(Br)c(Br)c2Br)cc1Br
CCc1cccc(CC)c1NC(=O)C(=O)O
CC1CCC(CO)CC1 (stereo not given)
CC(C)(C)C1CCCCC1O (stereo not given)
O=C1NS(=O)(=O)c2ccccc21
FC(F)=C(F)C(F)(F)C(F)(F)C(F)(F)C(F)F
O=C(OC(=O)C(F)(F)C(F)(F)F)C(F)(F)C(F)(F)F
CCOC(=O)CN[C@@H](C(=O)N1CC[C@H]1C(=O)NCc1ccc(/C(N)=N/O)cc1)C1CCCCC1
C=Cc1ccc(O)c(OC)c1
CC=O
CCOC=C(C(=O)OCC)C(=O)OCC
CN(Cc1cnc2nc(N)nc(N)c2n1)c1ccc(C(=O)N[C@@H](CCC(=O)O)C(=O)O)cc1
FC(F)(F)C(F)(F)C(F)(F)Br
O=C1OC(=O)C(F)(F)C1(F)F
C/C=C/C(=O)C1=C(C)CCCC1(C)C
CC[N+](CC)(CC)Cc1ccccc1
O=C(O)CCC(F)(F)C(F)(F)C(F)(F)C(F)(F)C(F)(F)C(F)(F)F
CCCCCC(C)OC(=O)COc1ccc(Cl)c2cccnc12 (stereo not given)
FC(OC(F)(F)C(F)(F)C(F)(F)F)C(F)(F)F (stereo not given)
CCC(=O)O
O=C(F)C(F)(F)C(F)(F)C(F)(F)C(F)F
CC(=O)CC(C)C
COc1cc([N+](=O)[O-])ccc1N
CC(C)c1c(C(=O)Nc2ccccc2)c(-c2ccccc2)c(-c2ccc(F)cc2)n1CC[C@@H](O)C[C@@H](O)CC(=O)O
OCCN1CN(CCO)CN(CCO)C1
COC(O)c1ccccc1 (stereo not given)
O=C1OC(=O)c2cc(-c3ccc4c(c3)C(=O)OC4=O)ccc21
C=CC(=O)OCCC(F)(F)C(F)(F)C(F)(F)C(F)(F)C(F)(F)C(F)(F)F
NCCN
CCOC(C)=O
CN(CCO)S(=O)(=O)C(F)(F)C(F)(F)C(F)(F)C(F)(F)C(F)(F)C(F)(F)C(F)(F)C(F)(F)F
